Screening data: PubChem BioAssay, National Center for Advancing Translational Sciences (NCATS)
Shiga inhibitor – Shiga toxin inhibition; AID 2315; 290,000 compounds, 9.2% hits; inhibition, % at 38.7 µM; Vero cells, Shiga toxin protein synthesis inhibition reporter; in the data active = inhibition mostly above about 28%, no sharp cut-off; inactive = mostly below about 43%
Cycloheximide cs – affects cycloheximide protein synthesis inhibition readout, counter-screen | cell reporter, cycloheximide protein synthesis inhibition counterscreen | 300,000 compounds, 12% hits | max response, %; in the data active = max response mostly above about 13%, no sharp cut-off; inactive = mostly below about 14%; also: read at 38.3 µM for the half of the compounds with a filed dose
Pf growth 48h – P. falciparum growth inhibition at 48 hours (one generation); P. falciparum luciferase growth in erythrocytes, 48 h; Potency, µM (doses to about 28.7 µM), usual class: inhibitors; 310,000 compounds, 5.9% hits
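In quantitative HTS format, infected erythrocytes bearing luciferase-reporter parasites were treated for a single generation at 37 C. Luminescence after adding detection reagent served as the growth measure.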
LmPK inh – blocks Leishmania mexicana pyruvate kinase activity; purified LmPK, Kinase-Glo ATP luminescence, 1 h; 290,000 compounds, 0.37% hits; AID 1721; Potency, µM (titrated, usually from 57.5 µM), usual class: inhibitors
Target sequence (Q27686 whole entry, looked up): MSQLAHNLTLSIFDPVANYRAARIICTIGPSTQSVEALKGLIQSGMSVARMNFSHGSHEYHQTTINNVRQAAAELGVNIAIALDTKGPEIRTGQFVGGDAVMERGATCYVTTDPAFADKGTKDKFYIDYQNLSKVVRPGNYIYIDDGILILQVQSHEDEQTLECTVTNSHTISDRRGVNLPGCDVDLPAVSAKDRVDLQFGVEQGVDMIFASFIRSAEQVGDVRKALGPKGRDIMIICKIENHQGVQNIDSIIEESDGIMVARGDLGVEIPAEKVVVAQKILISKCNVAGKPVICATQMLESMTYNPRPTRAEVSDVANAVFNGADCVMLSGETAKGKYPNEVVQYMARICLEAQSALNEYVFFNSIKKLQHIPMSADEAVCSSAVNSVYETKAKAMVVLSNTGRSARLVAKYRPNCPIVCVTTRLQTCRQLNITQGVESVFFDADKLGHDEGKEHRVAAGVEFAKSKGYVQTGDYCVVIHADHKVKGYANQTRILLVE
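0.1 nM LmPK, 0.5 mM PEP, 0.1 mM ADP; 50 mM imidazole pH 7.2, 7 mM MgCl2, 50 mM KCl; 1 h RT. Kinase-Glo luminescence readout, normalized to no-enzyme (full inhibition) and uninhibited wells.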
Pf growth 96h – P. falciparum growth inhibition at 96 hour, primary screen for plastid delayed-death inhibitors; P. falciparum luciferase reporter growth, 96 h; Potency, µM (highest dose often 28.7 µM), usual class: inhibitors; 320,000 compounds, 6.9% hits; AID 504834
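96 h incubation, 37 C, 5% CO2, of luciferase-reporter P. falciparum-infected RBCs (2% hematocrit, 0.05% parasitemia final) with test compounds; endpoint luminescence.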
Hits are given with their value; – = inactive; ? = inconclusive; · = no result given; + = active, no number; [ ] = remark or other dose. Only some compounds are listed: those with a hit (about 22% of all), similar ones and a draw of the others. Unless noted, calls follow the shape of the dose curve; as a rule, active = well fitted inhibition curve with a large enough effect; inconclusive = small, poorly fitted or top-dose-only effect, or another doubt; inactive = no such curve, though single readings can be large or run the other way.

SMILES	Shiga inhibitor	Cycloheximide cs	Pf growth 48h	LmPK inh	Pf growth 96h
c1cc(-c2noc(CCC3CCCC3)n2)ccn1	–	16.7	?	–	?
CC(CCc1ccccc1)NC(=O)CCNS(=O)(=O)c1ccccc1 (stereo not given)	·	·	–	·	–
Cc1ccc2c(c1)C1CN(C)CCC1N2C(=O)c1cn(-c2ccccc2)nc1-c1ccccc1 (stereo not given)	–	–	13µM	–	?
CCC(=O)c1cn(CC(=O)O)c2ccccc12	–	–	–	–	?
CN(C)CC/C=C1\c2ccccc2Sc2ccc(Cl)cc21	–	–	15.1µM	–	13.5µM
CCOc1ccc(S(=O)(=O)N(CC(=O)NCc2ccncc2)c2ccc(C)cc2)cc1	–	–	–	–	?
CCC/C=C(\CCC)C(NS(=O)(=O)c1cccc2cccnc12)c1ccc(C(=O)OC)cc1 (stereo not given)	–	–	?	–	13.1µM
O=[N+]([O-])c1ccc(Nc2ccccc2)cc1	–	15.8	–	–	?
CCO[C@H]1OC(C(=O)N2CCOCC2)=C[C@@H](c2coc3ccccc3c2=O)[C@@H]1CCCO	–	–	–	–	–
CN1CCN(c2ccc(Cl)cc2N)CC1	–	11.2	–	–	–
O=C(CCc1ccccc1)Nc1cc(C(=O)O)cc(C(=O)O)c1	–	–	–	–	1.47µM
Cc1ccc(C(=O)Nc2nc(=O)n(C(=O)CC(C)C)s2)cc1	–	–	–	–	–
Cn1cc(Br)c(C(=O)NNC(=O)c2ccc(Br)cc2)n1	+	35.3	–	–	?
CNC(C)C#Cc1ccc2c(=O)c3c(OC)cccc3oc2c1 (stereo not given)	46	37	?	–	?
Cc1cccc(NC(=S)NNC(=S)NCc2ccccc2)c1	–	44.3	·	–	–
Cc1ccc(NC(=O)Nc2ccc(Cl)c(Cl)c2)nc1	70.0	32.3	–	–	?
COc1ccc(Oc2nccc(-c3ccccc3)c2C#N)cc1	132.9	76.9	–	–	–
Cc1ccc(C(C)C)cc1NC(=O)Nc1ccc([N+](=O)[O-])cc1	33.6	–	4.15µM	–	3.29µM
CN(C)c1ccc(NS(=O)(=O)c2cc(Cl)ccc2Cl)cc1	–	20.7	–	–	?
COc1ccc(NC2CCCN(C(=O)c3cc(CC(C)C)nc(N)n3)C2)cc1 (stereo not given)	–	–	–	–	?
CCN(C(=O)CSc1nc2cc(S(=O)(=O)N(CC)CC)ccc2n1CC)C1CCS(=O)(=O)C1 (stereo not given)	·	·	–	·	?
O=C1CCCN1CC(O)CS(=O)(=O)Cc1ccc(Cl)c(Cl)c1 (stereo not given)	–	–	–	–	–
Cc1ccc(OCCN2C(=O)CSC2=O)cc1	–	22.4	–	–	–
Cc1ccc(C(=O)Nc2scc(-c3ccccc3)c2C(=O)O)o1	–	14	–	–	–
Cc1cc(CN(C)C(=O)c2ccc(OC3CCN(CCc4ccccc4)CC3)cc2)on1	–	–	?	–	?
SMILES	Shiga inhibitor	Cycloheximide cs	Pf growth 48h	LmPK inh	Pf growth 96h
Cn1cc(Br)c(C(=O)NNC(=O)Nc2ccccc2C(F)(F)F)n1	–	26.2	–	–	–
Cc1cnc(NC(=O)c2cc3ccccc3o2)s1	–	17.7	–	–	–
CCOc1ccc(S(=O)(=O)NCC(=O)OCc2nnc(-c3ccccc3)o2)cc1	·	·	–	·	–
Cc1cccc(NC(=O)NNC(=O)c2nn(C)cc2Br)c1	–	–	–	–	–
COc1cccc2sc3ccc(C#CC4(N)CCCCC4)cc3c(=O)c12	64	32	?	–	?
COCCNC(=O)/C(C#N)=C/c1cn(CC(=O)NCc2ccco2)c2ccccc12	–	–	–	–	–
CS(=O)(=O)c1ccc2sc(NC(=O)c3cc4ccccc4o3)nc2c1	–	–	–	–	–
CCC(=O)c1cn(CC(=O)NCc2ccco2)c2ccccc12	61	43	–	–	–
Cc1ccc(NC(=O)c2cc(S(=O)(=O)c3ccccc3)ccc2Cl)cc1	–	–	–	–	·
COCc1c(C(=O)N/N=C/c2ccncc2)nnn1-c1nonc1N	–	–	–	–	–
Cc1ccc2c(c1)C1CN(C)CCC1N2C(=O)c1cccnc1Cl (stereo not given)	–	–	–	–	–
Cc1ccc(C(=O)O/N=C(\N)Cc2cccc3ccccc23)cc1	–	–	1.9µM	–	–
Cc1cc(Cl)ccc1OCC(=O)N(Cc1cccs1)C1CCS(=O)(=O)C1 (stereo not given)	–	–	–	–	?
CCOc1ccc2nc(SCc3ccccc3C#N)sc2c1	174	71	–	–	–
COc1cccc(NC(=S)NCc2cccnc2)c1	–	–	–	–	?
Cc1cccc(/C=N/NC(=O)NC23CC4CC(CC(C4)C2)C3)n1	–	20	–	–	–
O=C(c1cc2ccccn2n1)N1CCCC1	–	–	·	–	–
O=C(Oc1ccc(Oc2ccccc2)cc1)N1CCC(O)CC1	60	52	–	–	–
CCOC(=O)c1ccc(S(=O)(=O)N2CCC(C(=O)NCC3CCCCC3)CC2)cc1	·	·	?	·	–
Cc1ccc(NC(=O)c2ccc3nsnc3c2)c(C)c1	35	30	–	–	?
S=C(NCc1cccs1)Nc1cccc(Cl)c1Cl	45.4	29.5	–	–	–
Cc1ccc2nc3cc([N+](=O)[O-])cc([N+](=O)[O-])c3cc2c1	134	68	?	–	?
CCCCn1nc(NC(=O)CC)c2cc3cc(OC)ccc3nc21	–	–	?	–	?
Cc1ccccc1-c1nc(CS(=O)(=O)CC(=O)N2CCOCC2)c(C)o1	–	–	–	–	?
CCc1nnc(NC(=O)c2cc3ccccc3oc2=O)s1	–	10.7	–	–	·
SMILES	Shiga inhibitor	Cycloheximide cs	Pf growth 48h	LmPK inh	Pf growth 96h
COc1ccc(NC(=O)O/N=C/c2c(C)nn(C(C)(C)C)c2C)cc1	–	29	–	–	–
S=C(NCc1ccccc1)Nc1cccc(Cl)c1	–	–	–	–	–
Cc1cc(C)c(C(=O)NC2CCCc3c2cnn3-c2ccc(C)c(C)c2)c(=O)[nH]1 (stereo not given)	–	27	–	–	–
O=C(N/N=C/c1ccc([N+](=O)[O-])o1)c1ccc(NS(=O)(=O)c2cccs2)cc1	–	–	3.7µM	–	0.928µM
COCCNc1nc2sc3c(c2c(=O)n1Cc1ccco1)CCCCC3	30	28	–	–	–
Cc1ccc(OCCN2C(=O)c3ccccc3C2=O)c(C)c1	–	–	–	–	–
O=S(=O)(c1ccc(-c2nnco2)cc1)N1CCCCC1	–	–	–	–	–
O=C(Nc1scc(-c2ccccc2)c1C(=O)O)c1ccccc1F	–	22	–	–	–
Cc1ccc(NC(=O)C2(c3ccc([N+](=O)[O-])cc3)CCCC2)cc1	–	–	2.62µM	–	–
CCCCN(C)CCNC(=O)C1CCN(S(=O)(=O)c2cccc3nsnc23)CC1	–	–	–	–	–
O=C(Cn1c(=O)oc2cc(S(=O)(=O)N3CCCC3)ccc21)NCc1ccc(F)cc1	–	–	·	–	6.6µM
COc1ccc(C(=O)OCCN2C(=O)c3ccccc3C2=O)cc1	54.4	–	?	–	–
NC(=O)c1ccc(NC(=O)CCC(=O)c2cccs2)cc1	–	–	–	–	–
CCn1nc(C)cc1C(=O)NC1CCCc2c1cnn2-c1cc(F)cc(F)c1 (stereo not given)	–	–	–	–	–
COc1ccc([N+](=O)[O-])cc1N(CC(=O)NCCC1=CCCCC1)S(C)(=O)=O	–	–	–	–	–
COc1ccc2ccccc2c1/C=N/NC(=O)c1cccc([N+](=O)[O-])c1	–	–	–	–	–
COc1ccc2cc(C(=O)N(C)CC(=O)Nc3ccccc3Br)ccc2c1	·	·	–	·	–
